# Laboratory results: PubChem BioAssay
# Calls of active or inactive are those of the source. Unless noted, how the calls were made is not given here.
# Experiments:
# [1] = A549 cell viability effects, profiling panel, calcein-AM fluorescence, 48 h, basal (AID 1162); conditions: higher = more signal; further: test concentration not given here
# [2] = adipocyte viability effects, profiling panel, cell-based, 3T3-L1 adipocytes, calcein-AM fluorescence, 48 h, basal (AID 1163); conditions: 3T3-L1 adipocytes viability, higher = more signal; further: test concentration not given here
# [3] = HepG2 cell viability effects, profiling panel, calcein-AM fluorescence, 48 h, basal (AID 1164); conditions: higher = more signal; further: test concentration not given here
# [4] = MM1S cell viability effects, profiling panel, calcein-AM fluorescence, 48 h, basal (AID 1165); conditions: higher = more signal;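 further: viability of MM1S multiple myeloma cells under basal unstimulated conditions; test concentration not given here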
# [5] = basal RPMI8226 viability, no added stimulus, profiling panel, cell-based, calcein-AM fluorescence, 48 h, PK04 Diversity Set (AID 1166); conditions: RPMI8226 myeloma viability, higher = more signal;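 further: cells grown under basal conditions without added stimulus; test concentration not given here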
# [6] = basal HepG2 mitochondrial membrane potential changes, profiling panel, cell-based, JC-1 fluorescence, 24 h, 100 nL compound (AID 1167); conditions: higher = more signal; further: test concentration not given here
# [7] = basal 3T3-L1 adipocyte mitochondrial potential changes, profiling panel, cell-based, JC-1 fluorescence, 3T3-L1 adipocytes, 24 h, 100 nL compound (AID 1168); conditions: JC-1 mitochondrial fluorescence, higher = more signal, called active from +8 up or from −8 down; further: test concentration not given here
# [8] = basal RPMI8226 mitochondrial membrane potential changes, profiling panel, cell-based, JC-1 fluorescence, 24 h, 100 nL compound (AID 1169); conditions: RPMI8226 myeloma, JC-1 mitochondrial potential fluorescence, higher = more signal; further: test concentration not given here
# [9] = basal MM1S mitochondrial membrane potential changes, profiling panel, cell-based, JC-1 fluorescence, 24 h, 100 nL compound (AID 1170); conditions: higher = more signal; further: test concentration not given here
# [10] = A549 lung cancer cell viability effects, profiling panel, resazurin fluorescence, 24 h, PK04 Diversity Set (AID 1171); conditions: higher = more signal, called active from +8 up or from −8 down; further: test concentration not given here
# [11] = HepG2 liver cancer cell viability effects, profiling panel, resazurin fluorescence, 24 h, PK04 Diversity Set (AID 1172); conditions: higher = more signal; further: test concentration not given here
# [12] = basal S. cerevisiae growth modulation, no modifier, primary screen, OD600, strain BY4716, 24 h, basal condition (AID 1173); conditions: OD600, 24 h, higher = more signal, called active from +8 up or from −8 down
# [13] = MM1S myeloma cell viability, profiling panel, resazurin fluorescence, basal, 24 h, PK04 Diversity Set (AID 1174); conditions: higher = more signal, called active from +8 up or from −8 down;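 further: MM1S multiple myeloma cell line; test concentration not given here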
# [14] = target: Dihydroorotate dehydrogenase (quinone), mitochondrial (Plasmodium falciparum (isolate 3D7)) (UniProt Q08210); assay: PfDHODH enzyme inhibitors, primary screen, biochemical, C-terminal His tag, absorbance 600 nm (AID 1175); conditions: DCIP absorbance 600 nm, higher = more signal, called active from +8 up or from −8 down;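 further: recombinant parasite enzyme with a five histidine tag at its C terminus; test concentration not given here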
# Chain of Dihydroorotate dehydrogenase (quinone), mitochondrial (Plasmodium falciparum (isolate 3D7)) (Q08210 whole entry, looked up): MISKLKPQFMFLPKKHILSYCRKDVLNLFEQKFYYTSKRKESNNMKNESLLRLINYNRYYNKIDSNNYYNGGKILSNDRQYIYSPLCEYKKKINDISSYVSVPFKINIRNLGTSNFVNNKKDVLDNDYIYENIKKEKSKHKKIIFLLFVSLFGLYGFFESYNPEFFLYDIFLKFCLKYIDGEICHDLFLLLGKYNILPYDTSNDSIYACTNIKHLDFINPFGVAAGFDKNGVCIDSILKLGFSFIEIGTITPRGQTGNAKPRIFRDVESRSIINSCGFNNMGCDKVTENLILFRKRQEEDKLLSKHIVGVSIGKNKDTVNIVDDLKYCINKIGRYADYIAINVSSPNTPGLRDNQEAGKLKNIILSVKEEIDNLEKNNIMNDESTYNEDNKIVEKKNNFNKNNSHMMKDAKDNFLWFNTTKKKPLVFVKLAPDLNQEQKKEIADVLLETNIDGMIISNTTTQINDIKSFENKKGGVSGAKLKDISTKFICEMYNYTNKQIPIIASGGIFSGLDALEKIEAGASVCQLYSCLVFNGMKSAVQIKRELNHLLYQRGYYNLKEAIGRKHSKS
# [15] = P. aeruginosa biofilm formation inhibitors, primary screen, strain PAO1, LB-PBS medium, absorbance 600 nm (AID 1176); further: test concentration not given here; conditions: P. aeruginosa PAO1 growth/biofilm, A600, 12 h; higher = more signal
# [16] = S. cerevisiae RM11-1a growth modifiers, primary screen, strain RM11-1a, OD600, basal, 24 h (AID 1177); conditions: OD600, 24 h, higher = more signal, called active from +8 up or from −8 down;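 further: cultures grown under basal conditions with no added stressor; test concentration not given here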
# [17] = E. coli acrAB mutant growth effects, primary screen, E. coli filamentation inducers, strain DRC39, OD650, 24 h (AID 1178); conditions: higher = more signal, called active from +8 up or from −8 down;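 further: growth measured as culture turbidity by optical density at 650 nm; test concentration not given here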
# [18] = E. coli acrAB mutant growth effects, primary screen, E. coli filamentation inducers, strain DRC39, OD650, 48 h (AID 1179);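 further: screen aims at cell division blockers that make cells filament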; conditions: E. coli DRC39 delta-acrAB growth, higher = more signal, called active from +8 up or from −8 down
# [19] = RPMI8226 myeloma cell viability, profiling panel, resazurin fluorescence, basal, 24 h, PK04 Diversity Set (AID 1180); conditions: higher = more signal;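 further: RPMI8826 multiple myeloma cell line at 5000 cells per well; test concentration not given here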
# [20] = target: E3 ubiquitin-protein ligase XIAP (Homo sapiens) (UniProt P98170); assay: XIAP binders, primary screen, biophysical, small-molecule microarray, fluorescence 635 nm (AID 1181); conditions: small-molecule microarray binding, higher = more signal;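 further: score merges 667 nm emission and signal to noise over triplicate slides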
# Chain of E3 ubiquitin-protein ligase XIAP (Homo sapiens) (P98170 whole entry, looked up): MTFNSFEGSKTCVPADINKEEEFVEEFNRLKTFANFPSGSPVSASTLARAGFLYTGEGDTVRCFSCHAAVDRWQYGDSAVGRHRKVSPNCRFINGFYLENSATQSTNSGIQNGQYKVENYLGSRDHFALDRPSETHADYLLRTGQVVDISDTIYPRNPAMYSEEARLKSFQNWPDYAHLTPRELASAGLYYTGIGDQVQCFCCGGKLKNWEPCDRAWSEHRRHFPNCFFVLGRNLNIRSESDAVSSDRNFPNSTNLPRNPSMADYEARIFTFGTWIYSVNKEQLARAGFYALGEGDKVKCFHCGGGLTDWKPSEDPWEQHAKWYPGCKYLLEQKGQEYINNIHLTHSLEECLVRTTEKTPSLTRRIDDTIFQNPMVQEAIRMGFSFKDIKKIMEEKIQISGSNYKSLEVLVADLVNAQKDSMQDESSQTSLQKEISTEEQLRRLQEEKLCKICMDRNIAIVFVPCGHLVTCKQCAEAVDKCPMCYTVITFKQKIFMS
structure (smiles),measurement,setting,value
CCN(CC)c1ccc(N2CC=CC34O[C@@H]5/C=C\CCC(C)OC(=O)C5[C@H]3C(=O)N(CCCCCO)[C@@H]4C2=O)cc1 (stereo not given in full),z-score,[1],0.192
same,z-score,[2],-0.743
same,z-score,[3],0.0376
same,z-score,[4],1.56
same,z-score,[5],-0.863
same,z-score,[6],0.423
same,z-score,[7],0.158 (inactive)
same,z-score,[8],-0.0486
same,z-score,[9],1.29
same,z-score,[10],0.697 (inactive)
same,z-score,[11],0.18
same,z-score,[12],-0.596 (inactive)
same,z-score,[13],0.603 (inactive)
same,composite z-score,[14],0.513 (inactive)
same,z-score,[15],-0.469 (inactive)
same,z-score,[16],-0.147 (inactive)
same,z-score,[17],0.95 (inactive)
same,z-score,[18],1.1 (inactive)
same,z-score,[19],0.802
same,composite z-score,[20],-0.161
O=C1NC(=O)C2C1C=CC(C(O)c1ccc(-c3ccccc3)s1)N2Nc1ccc(Cl)cc1Cl (stereo not given),z-score,[1],-1.95
same,z-score,[2],-0.901
same,z-score,[3],-2.13
same,z-score,[4],-3.61
same,z-score,[5],-3.05
same,z-score,[6],-2.92
same,z-score,[7],-1.08 (inactive)
same,z-score,[8],-0.983
same,z-score,[9],-0.247
same,z-score,[10],-1.65 (inactive)
same,z-score,[11],-3.58
same,z-score,[12],-1.99 (inactive)
same,z-score,[13],-1.69 (inactive)
same,composite z-score,[14],0.0414 (inactive)
same,z-score,[15],2.64 (inactive)
same,z-score,[16],0.856 (inactive)
same,z-score,[17],0.457 (inactive)
same,z-score,[18],-1.2 (inactive)
same,z-score,[19],-1.75
same,composite z-score,[20],0.849
NCCCCCCNC(=O)[C@H]1C[C@H]2C(=O)N[C@@H](Cc3ccccc3)C(=O)N2[C@H]1c1cccc(OCCO)c1,z-score,[1],0.516
same,z-score,[2],0.454
same,z-score,[3],-0.378
same,z-score,[4],0.456
same,z-score,[5],0.112
same,z-score,[6],-0.215
same,z-score,[7],0.896 (inactive)
same,z-score,[8],-0.802
same,z-score,[9],-0.531
same,z-score,[10],1.21 (inactive)
same,z-score,[11],-2.77
same,z-score,[12],-0.669 (inactive)
same,z-score,[13],1.51 (inactive)
same,composite z-score,[14],1.18 (inactive)
same,z-score,[15],-0.627 (inactive)
same,z-score,[16],0.262 (inactive)
same,z-score,[17],0.968 (inactive)
same,z-score,[18],0.846 (inactive)
same,z-score,[19],1.06
same,composite z-score,[20],0.081
O=C(NCc1ccccc1)[C@@H]1c2ccccc2C(=O)N(C2Cc3ccccc3C2)[C@H]1c1ccc(CO)cc1,z-score,[1],0.365
same,z-score,[2],0.363
same,z-score,[3],0.291
same,z-score,[4],0.0344
same,z-score,[5],-1.3
same,z-score,[6],1.52
same,z-score,[7],-0.508 (inactive)
same,z-score,[8],0.0926
same,z-score,[9],0.458
same,z-score,[10],0.791 (inactive)
same,z-score,[11],-0.786
same,z-score,[12],0.848 (inactive)
same,z-score,[13],-0.139 (inactive)
same,composite z-score,[14],0.211 (inactive)
same,z-score,[15],0.581 (inactive)
same,z-score,[16],0.644 (inactive)
same,z-score,[17],0.0426 (inactive)
same,z-score,[18],-0.15 (inactive)
same,z-score,[19],0.12
same,composite z-score,[20],-0.133
CCCCC(=C=CC[C@@H](O)c1cccc(OCCO)c1)C[C@@H](O)c1ccccn1,z-score,[1],-0.0385
same,z-score,[2],0.317
same,z-score,[3],0.175
same,z-score,[4],0.225
same,z-score,[5],0.427
same,z-score,[6],-0.667
same,z-score,[7],0.316 (inactive)
same,z-score,[8],0.907
same,z-score,[9],-0.578
same,z-score,[10],0.764 (inactive)
same,z-score,[11],0.599
same,z-score,[12],-1.56 (inactive)
same,z-score,[13],0.0382 (inactive)
same,composite z-score,[14],-1.42 (inactive)
same,z-score,[15],0.968 (inactive)
same,z-score,[16],0.129 (inactive)
same,z-score,[17],0.584 (inactive)
same,z-score,[18],0.493 (inactive)
same,z-score,[19],0.695
same,composite z-score,[20],-0.102
O=C(O)C1N=C(c2ccc(OCCCO)cc2)N(c2ccccc2)O1 (stereo not given),z-score,[1],-0.906
same,z-score,[2],0.135
same,z-score,[3],-0.0572
same,z-score,[4],0.569
same,z-score,[5],-0.547
same,z-score,[6],-0.142
same,z-score,[7],0.663 (inactive)
same,z-score,[8],-1.22
same,z-score,[9],-0.228
same,z-score,[10],0.417 (inactive)
same,z-score,[11],-0.0554
same,z-score,[12],0.0427 (inactive)
same,z-score,[13],-0.258 (inactive)
same,composite z-score,[14],-0.928 (inactive)
same,z-score,[15],-0.469 (inactive)
same,z-score,[16],0.0613 (inactive)
same,z-score,[17],-0.351 (inactive)
same,z-score,[18],0.46 (inactive)
same,z-score,[19],-0.219
same,composite z-score,[20],-0.22
COCCOC(=O)N1C(=O)[C@@]2(c3cc(C#CC4=CCCCC4)ccc31)[C@H](c1ccc(OCCO)cc1)N1[C@H](c3ccccc3)[C@H](c3ccccc3)OC(=O)[C@H]1[C@@H]2C(=O)N1CCc2cc(OC)c(OC)cc2C1,z-score,[1],1.31
same,z-score,[2],0.453
same,z-score,[3],1.96
same,z-score,[4],0.505
same,z-score,[5],-0.0521
same,z-score,[6],0.578
same,z-score,[7],2.21 (inactive)
same,z-score,[8],-0.521
same,z-score,[9],-0.935
same,z-score,[10],-1.12 (inactive)
same,z-score,[11],-0.248
same,z-score,[12],0.683 (inactive)
same,z-score,[13],-0.607 (inactive)
same,composite z-score,[14],-0.0879 (inactive)
same,z-score,[15],2.68 (inactive)
same,z-score,[16],4.26 (inactive)
same,z-score,[17],0.118 (inactive)
same,z-score,[18],0.796 (inactive)
same,z-score,[19],0.474
same,composite z-score,[20],-0.0872
